Data on 23 compounds can be found in ChEMBL document CHEMBL4513141, “CO-ADD screening of NIH (USA) - Clinical Collection” (2021).

The Inhibition is the change of the read-out against control, counted positive when it falls.

Entries with a potency or affinity are not part of this list.

The test system of one assay is Klebsiella pneumoniae. The note with it: Concentration 20 uM; ASSAY_TEST Inhibition of Bacterial Growth; detection method Absorption (OD600); MEDIA CAMHB; plate type 384well; NBS; CORNING #3640; time 18 hr.
For a further assay, the system named is Candida albicans. The note with it: 20 µM.
For another assay, the system named is Cryptococcus neoformans. The following applies: Concentration 20 uM; ASSAY_TEST Inhibition of Fungal Growth; detection method Resazurin; Absorption (OD600-OD570); plate type 384well; NBS; CORNING #3640. For orientation: The colour change of resazurin is a common sign of viable cells or microbes.

In the case of `Nc1nc(O)c2ncn(CCC(CO)CO)c2n1` [PENCICLOVIR], the Inhibition is 17.55% in the assay with Klebsiella pneumoniae, 0.56% with Candida albicans and -9.17% in the assay with Cryptococcus neoformans.

On to `CC1=C(/C=C/C(C)=C/C=C/C(C)=C/C(=O)O)C(C)(C)CCC1` [TRETINOIN], for which the Inhibition with Klebsiella pneumoniae was 14.57%; in the assay with Candida albicans it was 2.93%; in the assay on Cryptococcus neoformans, -0.54%.

In the case of `CC(=O)Nc1nnc(S(N)(=O)=O)s1` [ACETAZOLAMIDE], the Inhibition is 10.3% in the assay with Klebsiella pneumoniae, 4.56% with Candida albicans and -2.97% with Cryptococcus neoformans.

As for `CS(=O)(=O)O.Cc1c(O)cccc1C(=O)N[C@@H](CSc1ccccc1)[C@H](O)CN1C[C@H]2CCCC[C@H]2C[C@H]1C(=O)NC(C)(C)C` [NELFINAVIR MESYLATE], the Inhibition is 0.71% in the assay on Klebsiella pneumoniae, 0.96% in the assay with Candida albicans and -18.17% in the assay with Cryptococcus neoformans.

As for `COc1ccc2c(c1)c(CC(=O)O)c(C)n2C(=O)c1ccc(Cl)cc1.O`, the values for the Inhibition in the assay with Klebsiella pneumoniae, in the assay with Candida albicans and in the assay with Cryptococcus neoformans were 8.34%, 3.53% and 1.93%, respectively.

`CN1C(=O)CC[C@H]1c1cccnc1` [COTININE]: the Inhibition in the assay with Klebsiella pneumoniae is 5.32%; in the assay on Candida albicans it was 4.46%; in the assay with Cryptococcus neoformans, -1.87%.

In the case of `COc1ccc([C@@H]2Sc3ccccc3N(CCN(C)C)C(=O)[C@@H]2OC(C)=O)cc1.Cl` [DILTIAZEM HYDROCHLORIDE], the Inhibition with Klebsiella pneumoniae was 11.57%; with Candida albicans, 4.02%; in the assay on Cryptococcus neoformans, 1.8%.

For `C=C(CC)C(=O)c1ccc(OCC(=O)O)c(Cl)c1Cl` [ETHACRYNIC ACID], the Inhibition with Klebsiella pneumoniae is 8.53%; in the assay on Candida albicans, 21.1%; with Cryptococcus neoformans, -8.91%.

On to `CC(=O)O.CC(C)C[C@H](NC(=O)[C@@H](COC(C)(C)C)NC(=O)[C@H](Cc1ccc(O)cc1)NC(=O)[C@H](CO)NC(=O)[C@H](Cc1c[nH]c2ccccc12)NC(=O)[C@H](Cc1c[nH]cn1)NC(=O)[C@H]1CCC(=O)N1)C(=O)N[C@H](CCCNC(=N)N)C(=O)N1CCC[C@@H]1C(=O)NNC(N)=O`, for which the Inhibition is 2.33% in the assay with Klebsiella pneumoniae, 2.52% with Candida albicans and -3.07% in the assay with Cryptococcus neoformans.

In the case of `Nc1nc(N)nc(-c2cc(Cl)ccc2Cl)n1.O=C(O)/C=C\C(=O)O` [IRSOGLADINE MALEATE], the Inhibition is 5.85% with Klebsiella pneumoniae, 2.42% in the assay with Candida albicans and -1.72% with Cryptococcus neoformans.

`CCN(Cc1ccncc1)C(=O)C(CO)c1ccccc1` (centres undefined) [TROPICAMIDE]: the figures for the Inhibition in the assay with Klebsiella pneumoniae, in the assay with Candida albicans and in the assay on Cryptococcus neoformans were 7.31%, 0.91% and -7.15%, respectively.

For the compound `Cc1ccc(C)c(OCCCC(C)(C)C(=O)O)c1` [GEMFIBROZIL], the Inhibition was 7.25% in the assay on Klebsiella pneumoniae, 8.15% in the assay with Candida albicans and -1.55% in the assay on Cryptococcus neoformans.

Take `CNC(=C[N+](=O)[O-])NCCSCc1ccc(CN(C)C)o1.Cl` [RANITIDINE HYDROCHLORIDE]: the Inhibition with Klebsiella pneumoniae came to 4.5%; in the assay on Candida albicans it was 2.99%; in the assay on Cryptococcus neoformans it was 5.97%.

On to `CC(=O)[C@H]1CC[C@H]2[C@@H]3C[C@H](C)C4=CC(=O)CC[C@]4(C)[C@H]3[C@@H](O)C[C@]12C` [MEDRYSONE], for which the Inhibition with Klebsiella pneumoniae was 12.23%; with Candida albicans, 1.89%; in the assay with Cryptococcus neoformans, -4.18%.

For the compound `C#C[C@]1(O)CC[C@H]2[C@@H]3[C@H](C)CC4=C(CCC(=O)C4)[C@H]3CC[C@@]21C` [TIBOLONE], the figures for the Inhibition in the assay on Klebsiella pneumoniae, in the assay on Candida albicans and in the assay on Cryptococcus neoformans were 12.38%, 6.29% and -2.16%, respectively.

For the compound `Oc1ncc(F)cn1`, the Inhibition in the assay with Klebsiella pneumoniae was 12.75%; in the assay on Candida albicans it was 0.46%; in the assay with Cryptococcus neoformans, -8.59%.

In the case of `Nc1ccc2cn[nH]c2c1`, the Inhibition with Klebsiella pneumoniae is 2.93%; in the assay on Candida albicans, 4.22%; in the assay with Cryptococcus neoformans, 6.83%.

Consider `CNC(=C[N+](=O)[O-])NCCSCc1csc(CN(C)C)n1` [NIZATIDINE], for which the Inhibition in the assay on Klebsiella pneumoniae was 14.45%; with Candida albicans, 0.73%; in the assay with Cryptococcus neoformans, -0.19%.

Regarding `CCCC1O[C@@H]2C[C@H]3[C@@H]4CCC5=CC(=O)C=C[C@]5(C)[C@H]4[C@@H](O)C[C@]3(C)[C@]2(C(=O)CO)O1` (some centres undefined) [BUDESONIDE], the Inhibition was 10.57% with Klebsiella pneumoniae, 2.59% with Candida albicans and -1.35% in the assay on Cryptococcus neoformans.

Consider `COc1cc([C@@H]2c3cc4c(cc3[C@@H](O[C@@H]3O[C@@H]5CO[C@@H](C)O[C@H]5[C@H](O)[C@H]3O)[C@H]3COC(=O)[C@H]23)OCO4)cc(OC)c1O` [ETOPOSIDE], for which the Inhibition with Klebsiella pneumoniae was 4.81%; with Candida albicans, 0.59%; in the assay on Cryptococcus neoformans it was -6.14%.

Turning to `Cc1c(C(=O)NN2CCCCC2)nn(-c2ccc(Cl)cc2Cl)c1-c1ccc(I)cc1`, the figures for the Inhibition in the assay with Klebsiella pneumoniae, in the assay on Candida albicans and with Cryptococcus neoformans were -0.74%, 7.4% and -5.99%, respectively.

Consider `CNNCc1ccc(C(=O)NC(C)C)cc1.Cl` [PROCARBAZINE HYDROCHLORIDE], for which the results for the Inhibition in the assay with Klebsiella pneumoniae, with Candida albicans and in the assay on Cryptococcus neoformans were 8%, 2.55% and -6.46%, respectively.

For `Cl.O.c1cnc(N2CCN(Cc3ccc4c(c3)OCO4)CC2)nc1`, the results for the Inhibition with Klebsiella pneumoniae, in the assay with Candida albicans and with Cryptococcus neoformans were 3.33%, 3.11% and -7.46%, respectively.
